In PubChem BioAssay (NCATS):

Assay: qHTS profiling for inhibitors of Plasmodium falciparum (HB3) proliferation (AID 743324);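 further: 100% = DMSO vehicle wells and 0% = artemisinin-treated control wells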
Details: Plasmodium falciparum HB3 blood-stage proliferation; at 28.7 µM (top of the series) unless noted
Outline: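 P. falciparum HB3 grown in erythrocytes (0.3% parasitemia, 2.5% hematocrit final) with compound for 72 h at 37 C, 5% CO2. Parasite DNA detected by SYBR Green after saponin/triton lysis overnight; normalized to 0.29 uM artemisinin and DMSO.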

**Q.** Which remaining proliferation (% of control), lower = more inhibition does the source give for CC(O)=C(C#N)C(=O)Nc1ccc(C(F)(F)F)cc1 here?
**A.** 98.9%

**Q.** Which remaining proliferation (% of control), lower = more inhibition does the source give for CC(C)C[C@@H](C(=O)N[C@H](C(=O)OC1CCCC1)c1ccccc1)[C@H](O)C(=O)NO here?
**A.** 11%

**Q.** Which remaining proliferation (% of control), lower = more inhibition does the source give for CCCCCCCCCCCCCC(=O)N[C@H](CO)[C@H](O)c1ccc([N+](=O)[O-])cc1 here?
**A.** 73.2%

Assay: qHTS profiling of the MIPE4 collection as inhibitors of Plasmodium falciparum (3D7) proliferation (AID 743344);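 further: scaled between DMSO vehicle wells and 0.29 µM artemisinin as full inhibition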
Details: P. falciparum 3D7 in erythrocytes, SYBR Green DNA fluorescence, 72 h; at 28.5 µM (top of the series) unless noted
Outline: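 Erythrocytes infected with P. falciparum (0.3% parasitemia, 2.5% hematocrit) incubated with compounds 72 h at 37 C, 5% CO2. Lysis with saponin/Triton buffer containing SYBR Green I, overnight at room temperature in the dark; DNA fluorescence (485/535 nm) normalised to 0.29 uM artemisinin and DMSO.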

**Q.** For O=c1[nH]nc(OCCCc2ccc(Cl)cc2)c(NCc2cccnc2)c1Br, which parasite growth, % of DMSO control is on record?
**A.** 6.4%

**Q.** For CC[C@H]1OC(=O)[C@H](C)[C@@H](O[C@H]2C[C@@](C)(OC)[C@@H](O)[C@H](C)O2)[C@H](C)[C@@H](O[C@@H]2O[C@H](C)C[C@H](N(C)C)[C@H]2O)[C@](C)(O)C[C@H](C)C(=NOCOCCOC)[C@H](C)[C@@H](O)[C@]1(C)O, which parasite growth, % of DMSO control is on record?
**A.** 53.1%

**Q.** For NC(N)=Nc1nc(CSCCC(N)=NS(N)(=O)=O)cs1, which parasite growth, % of DMSO control is on record?
**A.** 74.6%

**Q.** Which parasite growth, % of DMSO control does the source give for COc1cc2nc(-c3cc(F)ccc3O)nc(N[C@@H]3CNC[C@@H]3C(C)(C)O)c2cc1OC here?
**A.** 6.37%

**Q.** With Cc1[nH]c(C=C2C(=O)Nc3ccc(S(=O)(=O)N(C)c4cccc(Cl)c4)cc32)c(C)c1C(=O)N1CCN(C)CC1 as the compound, how does the parasite growth, % of DMSO control read?
**A.** 7.33%

**Q.** With C#CCN(C)CC1=Cc2ccccc2Oc2ccccc21 as the compound, how does the parasite growth, % of DMSO control read?
**A.** 51.9%

**Q.** For Cc1ccccc1C(=O)c1ccc(Nc2ccc(Br)cc2N)cc1Cl, which parasite growth, % of DMSO control is on record?
**A.** 27.4%

**Q.** With CN(CC=CC#CC(C)(C)C)Cc1cccc2ccccc12 as the compound, how does the parasite growth, % of DMSO control read?
**A.** 15%

**Q.** For CC(O)=C(C#N)C(=O)Nc1ccc(C(F)(F)F)cc1, which parasite growth, % of DMSO control is on record?
**A.** 63.7%

**Q.** For CC(C)C[C@@H](C(=O)N[C@H](C(=O)OC1CCCC1)c1ccccc1)[C@H](O)C(=O)NO, which parasite growth, % of DMSO control is on record?
**A.** 15.1%

**Q.** Which parasite growth, % of DMSO control does the source give for COc1c(C)c2c(c(O)c1CC=C(C)CCC(=O)O)C(=O)OC2 here?
**A.** 15.7%

**Q.** For CC(C)CN(C[C@H](O)[C@H](Cc1ccccc1)NC(=O)O[C@H]1CCOC1)S(=O)(=O)c1ccc(N)cc1, which parasite growth, % of DMSO control is on record?
**A.** 6.57%

**Q.** For CCCCC(F)(F)[C@@]1(O)CC[C@H]2[C@H](CC(=O)[C@@H]2CCCCCCC(=O)O)O1, which parasite growth, % of DMSO control is on record?
**A.** 77.3%

**Q.** Which parasite growth, % of DMSO control does the source give for CC1(C)[C@H]2CC[C@]3(C)[C@@H](C(=O)C=C4[C@@H]5C[C@@](C)(C(=O)O)CC[C@]5(C)CC[C@]43C)[C@@]2(C)CC[C@@H]1O here?
**A.** 93.2%

**Q.** With O=c1[nH]c(=O)n([C@H]2C[C@@H](O)[C@@H](CO)O2)cc1C(F)(F)F as the compound, how does the parasite growth, % of DMSO control read?
**A.** 62.3%

**Q.** With Nc1ncnc2c1ncn2[C@@H]1O[C@H](CO)[C@@H](O)[C@@H]1O as the compound, how does the parasite growth, % of DMSO control read?
**A.** 6.49%

**Q.** Which parasite growth, % of DMSO control does the source give for CC(NCCc1ccc(O)cc1)C(O)c1ccc(O)cc1 (stereo unspecified) here?
**A.** 85%

**Q.** Which parasite growth, % of DMSO control does the source give for O=C(c1ccc(C(=O)N2CCC(N3CCCC3)CC2)c(Nc2ccccc2)c1)N1CCC(N2CCCC2)CC1 here?
**A.** 80.6%

**Q.** For C[C@@H]1[C@H](O)[C@@H](C)C=CC=CC=CC=CC=CC=CC=C[C@H](O[C@@H]2O[C@H](C)[C@H](O)[C@H](N)[C@@H]2O)C[C@@H]2O[C@](O)(C[C@@H](O)C[C@@H](O)[C@H](O)CC[C@@H](O)C[C@@H](O)CC(=O)O[C@H]1C)C[C@H](O)[C@@H]2C(=O)O, which parasite growth, % of DMSO control is on record?
**A.** 16.7%

**Q.** Which parasite growth, % of DMSO control does the source give for NS(=O)(=O)c1cc(Cl)c(Cl)c(S(N)(=O)=O)c1 here?
**A.** 101%

**Q.** With COc1cc(Cl)cn2c(-c3cccc(NC4CNC4)n3)cnc12 as the compound, how does the parasite growth, % of DMSO control read?
**A.** 39.6%

**Q.** With CN1CCc2c(n(Cc3ccc(C(=O)NO)cc3)c3ccccc23)C1 as the compound, how does the parasite growth, % of DMSO control read?
**A.** 5.97%

**Q.** Which parasite growth, % of DMSO control does the source give for CC(C)C[C@@H](N)[C@H](O)C(=O)N[C@H](C(=O)N[C@H](C(=O)N[C@@H](CC(=O)O)C(=O)O)C(C)C)C(C)C here?
**A.** 102%

**Q.** With CC1(C)C(N(O)C(=O)Nc2ccc(Cl)cc2)N(c2ccc(Cl)cc2)C(=O)N1CC(=O)NN=CC=Cc1ccc([N+](=O)[O-])o1 (stereo unspecified) as the compound, how does the parasite growth, % of DMSO control read?
**A.** 5.05%

**Q.** With Cc1cc(NC(=O)Nc2ccc(N(C)C)cc2)c2cc(F)cc(F)c2n1 as the compound, how does the parasite growth, % of DMSO control read?
**A.** 9.65%

**Q.** With CCNC(=O)Nc1ccc(Oc2ncnc(N)c2C=NOC)cc1Cl as the compound, how does the parasite growth, % of DMSO control read?
**A.** 71.9%

**Q.** For C=C1c2cccc(O)c2C(O)=C2C(=O)[C@@]3(O)C(O)=C(C(N)=O)C(=O)[C@@H](N(C)C)[C@@H]3[C@@H](O)[C@H]12, which parasite growth, % of DMSO control is on record?
**A.** 23.7%

**Q.** With CCCC1OC2C[C@@H]3[C@H]4CCC5=CC(=O)C=C[C@]5(C)[C@H]4C(O)C[C@]3(C)[C@]2(C(=O)CO)O1 (stereo partly specified) as the compound, how does the parasite growth, % of DMSO control read?
**A.** 11.7%

**Q.** Which parasite growth, % of DMSO control does the source give for O=C(O)C1=CC(O)C(O)[C@H](O)C1 (stereo partly specified) here?
**A.** 92.4%

**Q.** For CCCCCCCCCCCCCC(=O)N[C@H](CO)[C@H](O)c1ccc([N+](=O)[O-])cc1, which parasite growth, % of DMSO control is on record?
**A.** 55.9%

**Q.** For Cc1cc2nc3c(=O)[nH]c(=O)nc-3n(CC(O)C(O)C(O)CO)c2cc1C (stereo unspecified), which parasite growth, % of DMSO control is on record?
**A.** 21.3%

**Q.** With N#Cc1c(N(CC(=O)O)CC(=O)O)sc(C(=O)O)c1CC(=O)O as the compound, how does the parasite growth, % of DMSO control read?
**A.** 86.7%

**Q.** For O=C(O)CCNc1cc(N2CCc3ccccc3CC2)nc(-c2ccccn2)n1, which parasite growth, % of DMSO control is on record?
**A.** 19.7%
